Where “and” joins values, the source holds several entries; their conditions need not be identical. Equal values may be shown once. The campaign covered roughly 5,500 compounds. About 2,000 (36%) were called active. Not shown: some 18% with an inconclusive outcome. Cut-off read from the data, not from the text of the source: active = normalized growth mostly below about 0.91 (no sharp cut-off); inconclusive = no clear call, values can overlap the other calls; inactive = mostly above about 0.92. Some of the results follow.
Assay: chemical genetic growth profiling, strain panel (AID 1159580);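 note: tested at 20 µM; growth read once vehicle control cultures reached saturation at 30 °C; 1 = growth at the plate median or of vehicle wells; lower values mean less growth of the strain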
Conditions: growth OD

Measured: normalized growth

OC(CCN1CCCCC1)(c1ccccc1)C1CCCCC1 (stereo unspecified)
inactive: S. cerevisiae deletion strains, locus YJR075W, strain HOC1, stronger effect = lower value 1.01 and 0.98 | S. cerevisiae deletion strains, locus YKL009W, strain mrt4, stronger effect = lower value 0.999 | S. cerevisiae deletion strains, locus YKL068W, stronger effect = lower value 0.997 | S. cerevisiae deletion strains, locus YKL085W, strain MDH1 (second series), stronger effect = lower value 0.998 | S. cerevisiae deletion strains, locus YKL085W, strain MDH1, stronger effect = lower value 0.998 | S. cerevisiae deletion strains, locus YKL160W, strain elf1, stronger effect = lower value 0.96 | S. cerevisiae deletion strains, locus YKL190W, strain CNB1, stronger effect = lower value 1.01 | S. cerevisiae deletion strains, locus YKR001C, strain vps1, stronger effect = lower value 0.985 | S. cerevisiae deletion strains, locus YKR026C, strain gcn3, stronger effect = lower value 0.971 | S. cerevisiae deletion strains, locus YKR091W, strain srl3, stronger effect = lower value 0.978 | S. cerevisiae deletion strains, locus YLL001W, strain dnm1, stronger effect = lower value 0.918 | S. cerevisiae deletion strains, locus YLL026W, stronger effect = lower value 0.981 | S. cerevisiae deletion strains, locus YLL041C, strain sdh2, stronger effect = lower value 0.975 | S. cerevisiae deletion strains, locus YLR027C, strain aat2, stronger effect = lower value 0.954 | S. cerevisiae deletion strains, locus YLR039C, strain RIC1, stronger effect = lower value 1.12 | S. cerevisiae deletion strains, locus YLR058C, strain SHM2, stronger effect = lower value 1.01 | S. cerevisiae deletion strains, locus YLR102C, strain apc9, stronger effect = lower value 0.995 | S. cerevisiae deletion strains, locus YLR113W, strain HOG1, stronger effect = lower value 0.991 | S. cerevisiae deletion strains, locus YLR221C, strain rsa3, stronger effect = lower value 1.01 | S. cerevisiae deletion strains, locus YLR258W, strain gsy2, stronger effect = lower value 0.992 | S. cerevisiae deletion strains, locus YLR262C, strain YPT6 (second series), stronger effect = lower value 0.989 | S. cerevisiae deletion strains, locus YLR262C, strain YPT6, stronger effect = lower value 1.1 | S. cerevisiae deletion strains, locus YLR268W, strain sec22, stronger effect = lower value 0.98 | S. cerevisiae deletion strains, locus YLR320W, strain mms22, stronger effect = lower value 0.961 | S. cerevisiae deletion strains, locus YLR330W, strain CHS5, stronger effect = lower value 1.01 | S. cerevisiae deletion strains, locus YLR342W, strain FKS1 (second series), stronger effect = lower value 1 | S. cerevisiae deletion strains, locus YLR342W, strain FKS1, stronger effect = lower value 0.959 | S. cerevisiae deletion strains, locus YLR357W, strain rsc2, stronger effect = lower value 0.939 | S. cerevisiae deletion strains, locus YLR370C, strain arc18, stronger effect = lower value 0.974 | S. cerevisiae deletion strains, locus YLR371W, strain rom2, stronger effect = lower value 1 | S. cerevisiae deletion strains, locus YLR384C, strain iki3, stronger effect = lower value 0.961 | S. cerevisiae deletion strains, locus YLR418C, strain cdc73, stronger effect = lower value 0.966 | S. cerevisiae deletion strains, locus YML016C, strain PPZ1, stronger effect = lower value 1.01 | S. cerevisiae deletion strains, locus YML032C, strain rad52, stronger effect = lower value 0.986 | S. cerevisiae deletion strains, locus YML120C, strain ndi1, stronger effect = lower value 0.97 | S. cerevisiae deletion strains, locus YML124C, strain tub3, stronger effect = lower value 0.997 | S. cerevisiae deletion strains, locus YMR058W, strain fet3, stronger effect = lower value 0.964 | S. cerevisiae deletion strains, locus YMR078C, strain ctf18, stronger effect = lower value 0.998 | S. cerevisiae deletion strains, locus YMR125W, strain sto1, stronger effect = lower value 0.977 | S. cerevisiae deletion strains, locus YMR129W, stronger effect = lower value 0.98 | S. cerevisiae deletion strains, locus YMR205C, strain PFK2, stronger effect = lower value 0.955 | S. cerevisiae deletion strains, locus YMR223W, strain ubp8, stronger effect = lower value 1.01 | S. cerevisiae deletion strains, locus YMR231W, strain pep5, stronger effect = lower value 0.973 | S. cerevisiae deletion strains, locus YMR263W, strain SAP30, stronger effect = lower value 1.01 and 0.983 | S. cerevisiae deletion strains, locus YMR307W, strain GAS1, stronger effect = lower value 1.01 and 0.985 | S. cerevisiae deletion strains, locus YNL067W, strain RPL9B, stronger effect = lower value 1 | S. cerevisiae deletion strains, locus YNL071W, strain lat1, stronger effect = lower value 0.98 | S. cerevisiae deletion strains, locus YNL128W, strain TEP1, stronger effect = lower value 1.02 | S. cerevisiae deletion strains, locus YNL153C, strain GIM3, stronger effect = lower value 1 | S. cerevisiae deletion strains, locus YNL175C, strain NOP13, stronger effect = lower value 1.01 | S. cerevisiae deletion strains, locus YNL183C, strain NPR1, stronger effect = lower value 0.935 | S. cerevisiae deletion strains, locus YNL197C, strain WHI3, stronger effect = lower value 1.03 | S. cerevisiae deletion strains, locus YNL209W, strain ssb2, stronger effect = lower value 0.993 | S. cerevisiae deletion strains, locus YNL224C, strain SQS1, stronger effect = lower value 0.998 | S. cerevisiae deletion strains, locus YNL233W, strain BNI4, stronger effect = lower value 0.998 | S. cerevisiae deletion strains, locus YNL248C, strain rpa49, stronger effect = lower value 0.995 | S. cerevisiae deletion strains, locus YNL250W, strain rad50, stronger effect = lower value 0.999 | S. cerevisiae deletion strains, locus YNL271C, strain bni1, stronger effect = lower value 0.989 | S. cerevisiae deletion strains, locus YNL298W, strain CLA4, stronger effect = lower value 1.02 | S. cerevisiae deletion strains, locus YNL307C, strain MCK1, stronger effect = lower value 0.998 | S. cerevisiae deletion strains, locus YNL322C, strain KRE1 (second series), stronger effect = lower value 0.976 | S. cerevisiae deletion strains, locus YNL322C, strain KRE1, stronger effect = lower value 1.01 | S. cerevisiae deletion strains, locus YNR049C, strain mso1, stronger effect = lower value 0.967 | S. cerevisiae deletion strains, locus YNR052C, strain pop2, stronger effect = lower value 1 | S. cerevisiae deletion strains, locus YOL006C, strain TOP1, stronger effect = lower value 0.951 | S. cerevisiae deletion strains, locus YOL012C, strain htz1 0.776 | S. cerevisiae deletion strains, locus YOL147C, strain pex11, stronger effect = lower value 0.994 | S. cerevisiae deletion strains, locus YOR001W, strain rrp6, stronger effect = lower value 0.949 | S. cerevisiae deletion strains, locus YOR061W, strain CKA2, stronger effect = lower value 1.01 | S. cerevisiae deletion strains, locus YOR069W, strain VPS5, stronger effect = lower value 1.01 | S. cerevisiae deletion strains, locus YOR070C, strain gyp1, stronger effect = lower value 0.986 | S. cerevisiae deletion strains, locus YOR080W, strain dia2, stronger effect = lower value 0.971 | S. cerevisiae deletion strains, locus YOR083W, strain WHI5 (second series), stronger effect = lower value 0.994 | S. cerevisiae deletion strains, locus YOR083W, strain WHI5, stronger effect = lower value 0.951 | S. cerevisiae deletion strains, locus YOR106W, strain vam3, stronger effect = lower value 0.936 | S. cerevisiae deletion strains, locus YOR136W, strain idh2, stronger effect = lower value 1 | S. cerevisiae deletion strains, locus YOR144C, strain elg1, stronger effect = lower value 0.993 | S. cerevisiae deletion strains, locus YOR184W, strain ser1, stronger effect = lower value 1.01 | S. cerevisiae deletion strains, locus YOR231W, strain MKK1, stronger effect = lower value 0.984 | S. cerevisiae deletion strains, locus YOR265W, strain rbl2, stronger effect = lower value 0.983 | S. cerevisiae deletion strains, locus YOR270C, strain vph1, stronger effect = lower value 0.849 | S. cerevisiae deletion strains, locus YOR290C, strain snf2, stronger effect = lower value 0.989 | S. cerevisiae deletion strains, locus YOR316C, strain cot1, stronger effect = lower value 1 | S. cerevisiae deletion strains, locus YPL051W, strain arl3, stronger effect = lower value 0.984 | S. cerevisiae deletion strains, locus YPL055C, strain LGE1, stronger effect = lower value 1.03 and 0.971 | S. cerevisiae deletion strains, locus YPL078C, strain atp4, stronger effect = lower value 0.931 | S. cerevisiae deletion strains, locus YPL106C, strain sse1, stronger effect = lower value 1.01 | S. cerevisiae deletion strains, locus YPL240C, strain hsp82, stronger effect = lower value 0.976 | S. cerevisiae deletion strains, locus YPL241C, strain CIN2, stronger effect = lower value 1.01 | S. cerevisiae deletion strains, locus YPL256C, strain CLN2, stronger effect = lower value 0.962 | S. cerevisiae deletion strains, locus YPR119W, strain clb2, stronger effect = lower value 0.998 | S. cerevisiae deletion strains, locus YPR141C, strain kar3, stronger effect = lower value 1.01 | S. cerevisiae deletion strains, locus YPR163C, strain tif3, stronger effect = lower value 0.988 | S. cerevisiae deletion strains, locus YPR167C, strain met16, stronger effect = lower value 0.998 | S. cerevisiae deletion strains, strain wtn01, stronger effect = lower value 0.993 | S. cerevisiae strains, strain wild type, stronger effect = lower value 1.01

Reference: PubChem BioAssay AID1159580 (chemical genetic matrix, 2015)
